Sampled rows, rich in hits. Any-hit rate of the full collection: about 2.2%.
LGR2 inh – Drosophila LGR2 receptor signaling inhibition; 380,000 tested, 0.35% active; inhibition, % at 9.99 µM; AID 720647; HEK293 LGR2, CRE-luciferase, bursicon-stimulated, 4 h;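 active = drop in luminescence signal, shown as inhibition above about 50% in the replicate tests, limit read from the data, passing the limit was not always enough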;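 also: agonist challenge used bursicon conditioned medium at about half maximal strength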
HSP90 refold inh – blocks HSP90-mediated luciferase refolding in reticulocyte lysate. Rabbit reticulocyte lysate, luciferase refolding luminescence, 3 h. 290,000 tested, 0.91% active. inhibition, % at 5.6 µM;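 active = inhibition above the screen-wide mean plus 3 SD, computed separately per campaign, cut at about 16% in these data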;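 also: 0% = DMSO wells and 100% = 60 µM geldanamycin wells; inhibitors lower the luminescence because luciferase stays unfolded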
TROY signal inh – inhibitors of TROY-dependent NF-kB signaling; inhibition, % at 10 µM; Q293 LMP1-TROYcd NF-kB luciferase reporter, 4 h; 360,000 tested, 0.98% active;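 active = compounds whose plate-normalised and pattern-corrected inhibition of the luciferase reporter signal at the single screening dose is 50% or more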
TWEAK-Fn14 inh – inhibitors of TWEAK-Fn14 interaction signaling; TWEAK-stimulated Fn14 reporter cells, luciferase luminescence, 8 h; inhibition, % at 10 µM; 360,000 tested, 2% active; AID 1159606; in the data active = inhibition above about 50%
The depositor's hits bear a star; . = no result given.

SMILES | LGR2 inh | HSP90 refold inh | TROY signal inh | TWEAK-Fn14 inh
COc1ccc(NC(=O)CSc2nc(O)cc(=O)n2-c2ccccc2)cc1 | 2 | -6 | -9 | 18
Cc1ccc(NC(=O)CSc2ncnc3ccccc23)cc1S(=O)(=O)N1CCOCC1 | 27 | -2 | 53* | 71*
Cc1cc(C)c(O)c(C(=O)CC2CC(=O)NC(=O)C2)c1 | 65* | . | . | .
COc1ccc(/C=C2\SC(=S)N(CCCC(=O)Nc3ccccn3)C2=O)cc1OC | 6 | 5 | 24 | 52*
COc1ccc(/C(N)=N/OC(=O)c2cccs2)cc1 | 70* | 15 | 22 | 43
COc1ccc(Nc2oc(COc3ccccc3F)nc2C#N)cc1 | 8 | 2 | -31 | 57*
O=c1c(Cl)c(Nc2cccc(Cl)c2)cnn1-c1nc2ccccc2s1 | 14 | 16* | 26 | 62*
COc1ccc(Sc2ccc(/C=C3\C(=O)NN(c4ccccc4)C3=O)o2)cc1 | -12 | 3 | 17 | 93*
CO[C@@H]1CN(C)C(=O)c2ccc(NC(=O)C3CCCC3)cc2OC[C@@H](C)N(CCC(F)(F)F)C[C@H]1C | 12 | . | . | .
COc1ccc(NC(=O)Nc2cccc3c2O[C@@H](CN(C)C(=O)Nc2ccccc2)[C@H](C)CN([C@H](C)CO)C3=O)cc1 | 3 | . | . | .
COc1ccc(S(=O)(=O)N(C)C[C@@H]2OCCCC[C@@H](C)Oc3ccc(NS(C)(=O)=O)cc3C(=O)N([C@@H](C)CO)C[C@@H]2C)cc1 | -3 | . | . | .
COc1ccc(-c2cnc3c(NC=O)cc(-c4ccccc4OC)cn23)cc1OC | -26 | . | 26 | 53*
O=C1NC(=S)SC1=Cc1ccccc1Cl | . | . | 13 | -12
O=C(Nc1cc(F)ccc1F)N1C[C@@H]2[C@H](c3ccccc31)[C@H](CO)N2C(=O)c1ccccc1 | 7 | . | . | .
O=C(NC1CCCC1)c1cc(COc2ccc3ncccc3c2)on1 | . | -1 | 29 | 25
Cc1ccc(/C=C/c2nc3ccccc3c(=O)[nH]2)cc1 | 84* | 14 | 52* | 75*
CCN(CC)c1ccc2cc(C(=O)Nc3ccccn3)c(=O)oc2c1 | . | 1 | 53* | 87*
Cc1cc(C(=O)Nc2ccc3c(c2)C(=O)N(C)[C@@H]2CC[C@H](CC(=O)N[C@H](C)c4ccccc4)O[C@H]2CO3)no1 | 6 | . | . | .
COC(=O)c1ccc(COc2cccc3c2CCN(Cc2cccc(C)c2)C3=O)o1 | 8 | 1 | 38 | 55*
CCOc1ccc(N(C(C)C(=O)NC2CCCCCC2)S(C)(=O)=O)cc1 (stereo not drawn) | . | -1 | -20 | 91*
O=C(C[C@H]1CC[C@H]2[C@@H](COC[C@H](O)CN2CCC(F)(F)F)O1)NCc1ccc(Oc2ccccc2)cc1 | 10 | . | . | .
CCOC(=O)c1c(-c2ccccc2)csc1NC(=O)CSc1nc(N)cc(N)n1 | -8 | -1 | 44 | 86*
O=Nc1c(O)c2ccccc2c2ccccc12 | 82* | . | 42 | 98*
N#C[C@H]1[C@H](c2ccccc2C2=CCCCC2)[C@@H](CO)N1S(=O)(=O)c1ccccc1 | 68* | . | . | .
O=C(/C=C/c1ccccc1)NC(NC(=S)Nc1cccc(O)c1)C(Cl)(Cl)Cl (stereo not drawn) | 17 | 3 | 47 | 56*
SMILES | LGR2 inh | HSP90 refold inh | TROY signal inh | TWEAK-Fn14 inh
O=C(Nc1ccc(Cl)cc1)Nc1nnc(CSc2ccc(Cl)cc2)s1 | 0 | 3 | -1 | 64*
COc1cc(OC)c(C(=O)C=Cc2ccc(OC)c(OC)c2)c(OC)c1 | 10 | . | 8 | -6
CCOC(=O)NCc1ccc(S(=O)(=O)Nc2ccc(C)cc2)cc1 | . | 1 | 15 | -3
Brc1ccc(C2=Nn3c(nnc3-c3n[nH]c4c3CCC4)SC2)cc1 | . | -1 | 20 | 60*
CCN1C(=O)/C(=C/c2cccs2)SC1=Nc1ccc(OC)cc1 | . | 3 | 8 | -13
CC(C)c1nc(NCc2ccccc2)c(C#N)c2c1CCCC2 | . | -3 | -8 | -13
COCCOC(=O)C1=C(C)NC2=C(C(=O)CC(C)(C)C2)C1c1cc2c(cc1Br)OCO2 (stereo not drawn) | 37 | -2 | 6 | 60*
CCC(C)c1ccc(S(=O)(=O)N2CCN(C(=O)COc3ccc4c(C)cc(=O)oc4c3)CC2)cc1 (stereo not drawn) | . | 1 | . | 58*
CCN1CCN(CCCNC(=O)c2ccc(/C=C3/Sc4ccccc4N(Cc4ccccc4F)C3=O)cc2)CC1 | 21 | 4 | 60* | 7
CCCNC(=O)[C@H]1[C@H](CO)[C@H]2Cn3c(ccc(-c4ccccc4)c3=O)[C@@H]1N2C(=O)CC | 0 | . | . | .
CC(C)NC(=O)Nc1ccc2c(c1)CC(=O)N([C@@H](C)CO)C[C@H](C)[C@@H](CN(C)CC1CC1)O2 | -8 | . | . | .
CCCCN(CCCNC(=O)c1ccc2c(c1)NC(=O)CN2C)c1ccccc1 | 91* | . | 90* | 108*
COc1cc(/C=N/Nc2snc(SC)c2C#N)cc(OC)c1OC | . | 1 | . | 92*
